# BRCA1 expr up: BRCA1 expression activation | AID 624202 | hit rate 1.1% among 380,000 | Potency, µM (titrated, usually from 46.1 µM), for inactives: at the highest dose activation, hits mostly activators | MCF7-BRCA1-FFLuc reporter, luminescence, 48 h; response scale: scaled: vehicle 0%, 10 µM genistein 100%; further: potency means the concentration at half of the fitted maximal effect; nearly all actives have a fitted effect of over 80% in size
#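 Luminescence from a BRCA1-driven firefly luciferase in MCF7 cells was read after 48 h compound exposure at 37 C. Data normalized against DMSO and a 10microM genistein activation control, then curve-fitted across the titration.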
# RORg inh: ROR gamma (mouse) transcription inhibition; P51450; Drosophila S2 Gal4-RORgamma UAS-luciferase reporter, 20 h; Potency, µM (titrated, usually from 53.6 µM), without a hit: at the highest dose activity change, negative = inhibition, hits mostly inhibitors; hit rate 5.4% among 310,000; further: potency means the concentration at half of the fitted maximal effect; on the % scale 0 is the no-effect control and ±100 the full control effect; nearly all actives have a fitted effect of over 60% in size
# Target sequence (P51450 whole entry, looked up, the tested form may be a part): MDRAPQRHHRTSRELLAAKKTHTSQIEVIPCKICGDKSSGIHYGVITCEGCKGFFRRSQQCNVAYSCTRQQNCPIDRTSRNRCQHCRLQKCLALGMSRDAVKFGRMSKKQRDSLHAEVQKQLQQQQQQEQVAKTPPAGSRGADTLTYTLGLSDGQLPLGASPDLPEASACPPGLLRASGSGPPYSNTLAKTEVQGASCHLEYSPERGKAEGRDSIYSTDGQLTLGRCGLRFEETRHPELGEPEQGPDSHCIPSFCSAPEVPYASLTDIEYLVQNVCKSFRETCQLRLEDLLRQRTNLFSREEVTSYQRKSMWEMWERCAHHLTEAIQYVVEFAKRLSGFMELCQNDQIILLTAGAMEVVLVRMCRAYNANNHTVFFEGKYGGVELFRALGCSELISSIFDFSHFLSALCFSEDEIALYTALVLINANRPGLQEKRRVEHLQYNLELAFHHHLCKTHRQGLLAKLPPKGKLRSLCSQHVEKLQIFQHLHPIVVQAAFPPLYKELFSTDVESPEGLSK
#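 Schneider cells (Drosophila), stable Gal4 DBD–ROR gamma + UAS-luc; 1 hr cmpd preincubation; Cu2+ induction 700 uM final; 20 hr ambient; luminescence.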
# VP16 counter: inhibits Gal4-VP16 luciferase reporter, ROR gamma counter-screen | Drosophila S2 Gal4-VP16 UAS-luciferase, luminescence, 20 h | Potency, µM (titrated, usually from 53.6 µM), for the others: at the top dose activity, negative = inhibition, usual class: inhibitors | hit rate 3.5% among 310,000 | AID 2546;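 further: Gal4-VP16 expression switched on by copper sulfate through the metallothionein promoter; potency means the concentration at half of the fitted maximal effect; on the % scale 0 is the no-effect control and ±100 the full control effect; nearly all actives have a fitted effect of over 50% in size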
# p53 reactivation: mutant p53 re-activation in reporter cells | Potency, µM (titrated, usually from 92.2 µM), for the others: top-dose activity change, positive = activation, actives largely listed as activators | hit rate 0.063% among 320,000 | H1299 p53-A138V BP100-luciferase reporter, luminescence, 24 h; further: potency means the concentration at half of the fitted maximal effect; % of control where 0% means no effect; nearly all actives have a fitted effect of over 45% in size
#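 p53-null H1299 cells stably carrying temperature-sensitive p53-A138V and a BP100-luciferase reporter were pinned with compounds (4-point, 1:5 series) and held 24 hrs at 37 deg C. Luminescence was read 10 min after detection reagent.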
# ELG1 DNA repair: inhibitors of ELG1-dependent DNA repair in HEK293T cells; HEK293T ELG1-luciferase reporter, luminescence, 16 h; DNA damage induced by 5-fluorouridine; Potency, µM (highest dose often 46.1 µM), for inactives: at the top dose activity change, negative = inhibition, usual class: inhibitors; hit rate 2.3% among 330,000; AID 504467; further: potency means the concentration at half of the fitted maximal effect; on the % scale 0 is the no-effect control and ±100 the full control effect; nearly all actives have a fitted effect of over 55% in size
#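 Overnight (16 hr) co-exposure of 2,000 cells/well to 5-fluorouridine and compound at 37 °C preceded detection. Luciferase was quantified via ONE-Glo luminescence; loss of signal denotes inhibition.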
# Giardia killer: kills Giardia lamblia. Giardia lamblia trophozoite viability. activity change, % at 7.66 µM, hits read low. hit rate 0.15% among 340,000; in the data active means activity change below about -80%; inconclusive means between about -30% and that limit;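 further: parasites exposed to compound for two days anaerobically before the ATP read; on the % scale 0 is the no-effect control and ±100 the full control effect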
#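 ATP-content bioluminescence gauges trophozoite survival. Cells (100/well) receive compound and incubate anaerobically for 48 hrs at 37 deg C; detection reagent follows for 15-30 min at room temperature.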
# * marks the source's active call; other numbers are inactive results; u = inconclusive; x = no result shown; [ ] = remark or other dose. In the library only some 7.6% were active in any assay of this set; here they are far more common. Unless noted, the call rests on the fitted dose curve; in most records, active means well fitted curve in the direction sought with a large enough effect; inconclusive means small, poorly fitted or top-dose-only effect, or another doubt; inactive means no such curve, though single readings can be large; an effect the other way counts as inactive or inconclusive.
SMILES,BRCA1 expr up,RORg inh,VP16 counter,p53 reactivation,ELG1 DNA repair,Giardia killer
CSc1ccc(/C=N/n2c(C3CCCCC3)n[nH]c2=S)cc1,-22%,1.6µM*,u,u,u,1
CCCn1c(=O)c(C(=O)NCCc2ccccc2)c(O)c2ccccc21,25%,-73%,u,x,9%,-16
S=C(NCCc1ccccc1)N1CCCC1,85%,x,x,x,x,3
CN(C)c1nc(OCCNC(=O)Nc2ccc(Cl)cc2)nc(N(C)C)n1,-5%,-3%,-6%,-5%,7.3µM*,13
O=C(c1cccnc1)N1CCN(C/C=C/c2ccccc2)CC1,9%,22%,4%,5%,-4%,0
Cc1cc(OCCCCCn2ccnc2)cc(C)c1Cl,-1%,24%,5%,-7%,-20%,-30
CCN(CC)C(=O)[C@H]1C[C@H](CC(=O)NCc2ccc(OC)c(OC)c2)C(=O)N2CCc3c([nH]c4cc(-c5ccco5)ccc34)[C@]12C,-49%,x,x,-17%,23µM*,5
Cc1cccc(OCCNc2ccc(C(F)(F)F)cc2[N+](=O)[O-])c1,3.2µM*,-10%,u,5%,u,6
Cc1cc(Br)ccc1SCC(=O)OCC(O)=C(C#N)c1nc2ccccc2[nH]1,-29%,x,x,x,x,0
S=C1NCN(Cc2cccnc2)CN1Cc1ccccc1,2%,u,4%,-1%,13%,-14
CN(CCC#N)c1ccc(/C=C(\C#N)c2ccccn2)cc1,-26%,10µM*,10µM*,u,u,u
CC1=NN(C(N)=S)C(=O)C1N=Nc1cccc(Cl)c1 (stereo not given),u,0.79µM*,2µM*,u,u,8
Cc1ccc(NS(=O)(=O)c2ccc(NC(=O)C3CCCO3)cc2)cc1 (stereo not given),-21%,u,18µM*,-12%,u,-5
COc1ccc(CCNC(=O)c2cc3c(=O)n4cccc(C)c4nc3n(Cc3ccco3)c2=N)cc1OC,-12%,1.6µM*,1.1µM*,-25%,u,-2
Cc1cccc2[nH]c3c(N4CC=C(c5ccc(F)cc5)CC4)ncnc3c12,-53%,-11%,u,0%,12µM*,1
CCOc1ccc(CCNC(=O)C(O)c2ccccc2)cc1 (stereo not given),-1%,u,-9%,1%,-1%,5
CCOC(=O)c1c(-c2ccc(OC)cc2)csc1NC(=O)CCN1C(=O)c2ccccc2C1=O,-27%,2%,-1%,-5%,u,-5
Cc1cnc(CNC(=O)c2csc([C@@H]3O[C@H](CO)[C@H](O)[C@H](O)[C@H]3O)n2)cn1,-6%,x,x,x,x,x
C(=N\Nc1nc2ccccc2[nH]1)/c1ccc2ncccc2c1,0%,-44%,-28%,-8%,u,-6
CC(C)(C)c1ccc(Oc2ccc(NC(=O)c3ccco3)cn2)cc1,-32%,u,u,9%,-22%,-10
CN1CCCN(C(=O)c2ccccc2Cl)CC1,1%,-36%,-2%,20%,1%,0
Cc1ccccc1C(=O)Nc1nnc(-c2cccnc2)o1,-3%,3.2µM*,5µM*,3%,5%,1
Cc1cccc(NC(=O)c2cc(NC(=O)c3ccco3)ccc2Cl)n1,20%,39%,0%,-7%,12µM*,1
O=C(Nc1cccc(NC(=O)c2cccs2)c1)c1ccc(F)cc1,-12%,41%,7%,0%,-5%,2
C[C@H](O)[C@@H]1CN2CCc3c([nH]c4ccccc34)[C@@H]2C[C@@H]1N(C)C(=S)NCCc1ccccc1,-19%,x,x,x,x,x
SMILES,BRCA1 expr up,RORg inh,VP16 counter,p53 reactivation,ELG1 DNA repair,Giardia killer
Cc1ccc(S(=O)(=O)N2C[C@H]3C(=O)C[C@@H](c4ccc(Cl)cc4)N(S(=O)(=O)c4ccc(C)cc4)[C@H]3C[C@H]2c2ccccc2)cc1,-3%,x,x,x,x,x
CCCOc1ccc(CC(=O)NCc2ccco2)cc1OC,-1%,11µM*,5%,12%,-1%,2
O=S(=O)(Nc1cccc2cccnc12)c1ccc(Br)s1,x,0.56µM*,1.1µM*,x,x,x
O=C(O)c1ccc(N=Nc2c(O)[nH]c3ccccc23)cc1,u,u,35µM*,-7%,u,-18
COc1ccc(/C(O)=C/c2nc3ccc(C(=O)NCCc4cccc(C)c4)cc3[nH]c2=O)cc1OC,-69%,-10%,u,13%,3.3µM*,4
Cc1cnc(C(=O)Nc2nnc(C3CC3)s2)cn1,7%[1.84 µM],8.9µM*,-24%,12%,u,13
CC(=O)C1=C(c2ccccc2)NC(=S)NC1c1ccc(O)c(O)c1 (stereo not given),17%,-30%,4%,-2%,20%,3
O=C(CSc1ccccc1C(=O)N1CCCCC1)NCC1CCCCC1,-15%,2.5µM*,9%,5%,-5%,28
COc1ccccc1Nc1c2c(nc3ccccc13)CCC2,-55%,2%,0%,7%,u,-5
O=C(NC(=S)Nc1ccc(CN2CCOCC2)cc1)c1ccc([N+](=O)[O-])cc1Cl,7%,7.9µM*,u,4%,u,u
Cc1noc(C)c1CN1C(=O)NC(Cc2ccccc2)(Cc2ccccc2)C1=O,3%,11µM*,-1%,5%,7%,16
Nc1ccc(Oc2ccccc2-c2ccccc2)cc1,-86%,x,x,x,x,-2
COC(=O)c1c(C)oc2ccc(N(C(=O)c3ccncc3)S(=O)(=O)c3ccc(C)cc3)cc12,-73%,-39%,7.1µM*,17%,-12%,2
CCOC(=O)Nc1ccc(OC)c([N+](=O)[O-])c1,26%,40%,20%,-3%,u,27
CCOC(=O)C1CCCN(CC(=O)Nc2c(C(=O)OC)[nH]c3ccc(Br)cc23)C1 (stereo not given),-51%,7%,u,-1%,16µM*,-24
C/C(=C1/SC(N2CCOCC2)=NC1=O)c1ccc(Cl)cc1,-14%,-8%,-5%,-6%,-1%,3
Cc1ccc(NC(=O)Cc2n[nH]c(=O)c3ccccc23)cc1S(=O)(=O)N1CCCCCC1,-58%,x,x,-4%,u,6
N#C/C(=C/c1ccc(Br)o1)C(N)=S,x,-16%,-1%,-15%,0%,x
